Results taken from ChEMBL document CHEMBL1157539, “Thousands of chemical starting points for antimalarial lead identification” (Nature, 2010).

The molecules below were run on Plasmodium falciparum (assay: GSK_TCMDC: Inhibition of Plasmodium falciparum 3D7 in whole red blood cells, using parasite LDH activity as an index of growth. Test compounds present at 2uM).
Format: functional

Row | SMILES | Inhibition
1 | COc1ccc(C(=O)C2CCN(CCCCNC(=O)c3ccc(NC(=O)c4ccc(Cl)cc4)cc3)CC2)c(OC)c1 | 98%
2 | O=C(Nc1cc(C(F)(F)F)cc(C(F)(F)F)c1)N1CCC(CCN2CCC(c3c[nH]c4ccccc34)CC2)CC1 | 91%
3 | O=C(/C=C/c1ccc(Cl)c(Cl)c1)NCCCCCN1CCC(CCCNC(=O)Nc2ccc(C(F)(F)F)cc2)CC1 | 91%
4 | CC1CCCCN1CCCNc1ncc2c(-c3ccc(NC(=O)Nc4cc(C(F)(F)F)ccc4F)c(F)c3)nn(C)c2n1.O=C(O)C(F)(F)F (stereo not given) | 100%
5 | CC(=O)N1N=C(c2[nH]c3ccc(Br)cc3c2C)OC1c1ccccc1 (stereo not given) | 86%
6 | CC(Cc1ccc(NC(=O)c2ccc(CC(C)NCc3ccc(Cl)c(Cl)c3)cc2)cc1)NCCc1cccc(Cl)c1 (stereo not given) | 92%
7 | CCCCCCOc1ccc(C(=O)NCCCC2CCCN(CCCCCNC(=O)C=Cc3ccc(Cl)c(Cl)c3)C2)cc1 (stereo not given) | 96%
8 | CS(=O)(=O)N(CC(O)Cn1c2ccc(Cl)cc2c2cc(Cl)ccc21)c1ccccc1 (stereo not given) | 100%
9 | CN1CCCN(Cc2ccc(-c3cccc(NC(=O)c4ccc(F)cc4)c3)cc2)CC1.O=C(O)C(F)(F)F | 89%
10 | COc1ccc(Cc2c(C)nc3nc(N)nc(N)c3c2C)cc1OC.Cl | 93%
11 | Cc1[nH]c(C)c(-c2ccc(Oc3cccc(Cl)c3)cc2)c(=O)c1Br | 98%
12 | COc1ccccc1C1CCN(CCCCNC(=O)c2ccc(/C=C/c3cc(Cl)cc(Cl)c3)cc2)CC1 | 96%
13 | Cc1cc(OCCCN2CCCCC2)ccc1NC(=O)COc1ccc(Cl)cc1C(=O)c1cc(C#N)cc(C(F)(F)F)c1 | 87%
14 | O=C(O)C(F)(F)F.c1ccc(CNCc2cccc(-c3ccc(-c4nc5ccccc5[nH]4)s3)c2)cc1 | 95%
15 | O=C(Nc1ccc(-c2ccccc2)s1)N[C@H]1CCN(Cc2ccc(OCCCN3CCCCC3)cc2)C1 | 100%
16 | CCOC(=O)N(C)/N=C/[C@H](CCc1ccccc1)NC(=O)[C@H](CC(C)C)NC(=O)c1cc2cccc(OC)c2o1 | 86%
17 | CC(C)CC(C)NC(=O)C1Cc2c([nH]c3cc(Cl)ccc23)C2(CCN(CCc3ccccc3)CC2)N1 (stereo not given) | 95%
18 | CC[C@H](NC(=O)c1c(CC2CCN(CC(C)=O)CC2)c(-c2ccccc2)nc2ccccc12)c1ccccc1 | 97%

Row | SMILES | Inhibition
19 | N=C(N)Nc1nc(-c2cccc(NC(=O)Cc3ccccc3)c2)cs1 | 99%
20 | O=C(/C=C/c1ccc(C(F)(F)F)cc1)NCCCCCN1CCN(C(=O)Nc2ccc(Cl)c(Cl)c2)CC1 | 95%
21 | COc1ccc(CN2CCCN(Cc3cccc(NC(=O)c4cc5ccccc5s4)c3)CC2)cc1.O=C(O)C(F)(F)F | 94%
22 | Cl.O=C1CSc2ccc(CNC3CCN(CCc4c(F)cnc5ccc(F)cc45)CC3)nc2N1 | 97%
23 | CNC(=O)c1cc(S(=O)(=O)N2CCN(c3ccccn3)CC2)c(C)s1 | 91%
24 | Cc1ccc(CNC(=O)c2cc3c(=O)n4cccc(C)c4nc3n(CCN3CCOCC3)c2=N)cc1 | 97%
25 | COc1ccc(-n2cc(C(=O)c3cc(Br)ccc3O)cc(C#N)c2=O)cc1Cl | 99%
26 | CN(C)C(CNC(=O)c1cc(-c2ccncc2)c(-c2cc3ccccc3[nH]2)o1)c1ccccc1.O=C(O)C(F)(F)F (stereo not given) | 96%
27 | CCn1c(Sc2ccc([N+](=O)[O-])c(C#N)c2)nnc1-c1ccc(Cl)cc1 | 93%
28 | CS(=O)(=O)CCNCc1cccc(-c2ccc3c(Nc4ccc(Oc5ccccc5)cc4)ccnc3c2)c1 | 100%
29 | CCn1c(C)c(C)c2cc(C(=O)Nc3ccon3)ccc21 | 95%
30 | O=C(N[C@H]1CCN(CCc2ccc(O[C@H]3CCNC3)c(F)c2)C1)c1ccc(Cl)c(Cl)c1.O=C(O)C(F)(F)F | 95%
31 | O=C(CCCCCNC(=O)c1ccc(O)c(-c2ccc(Cl)c(Cl)c2)c1)NCCc1ccc(Cl)c(Cl)c1 | 97%
32 | Fc1ccc2[nH]c(-c3ccc(-c4cccc(CN5CCN(c6ccncc6)CC5)c4)cc3)nc2c1.O=C(O)C(F)(F)F | 100%
33 | O=C(/C=C/c1ccc(Cl)c(Cl)c1)NCCCCCN1CCC(C(=O)Nc2cccc(Cl)c2)CC1 | 100%
34 | Cc1cnc(C[S+]([O-])c2nc3cc(C(F)(F)F)ccc3[nH]2)cc1OCc1ccccc1 (stereo not given) | 93%
35 | Cc1ccccc1C1CCN(c2ccc(C(=O)Nc3ccccc3)cn2)CC1.O=C(O)C(F)(F)F | 95%
